In assay [1] the target is Thyrotropin-releasing hormone receptor (Homo sapiens) (UniProt P34981). Briefly: qHTS assay to identify small molecule agonists of the thyrotropin-releasing hormone receptor (TRHR) signaling pathway (AID 1346891; calls by dose curve;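 note: HEK293 cells expressing TRHR with calcium dye readout; series mostly up to about 58 µM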). The gist of the method:
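HEK293/TRHR cells, 1500 per well, 18 h 37 °C; Ca dye 2 h 37 °C; pin-tool compound addition (agonist mode); kinetic fluorescence 3 min, 1 s reads; 15 concentrations, triplicate.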
(Quantitative high-throughput screening tests each substance at several concentrations.)

Assay [2] in a line: Human pregnane X receptor (PXR) small molecule agonists, qHTS cell viability counter screen (AID 1346977). Note: nearly all actives have a fitted effect of over 50% in size. In a few lines: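 Fluorescence read-out (CellTiter-Fluor) of viability in PXR-Luc HepG2 cells, multiplexed with the luciferase agonist read. Compounds in DMSO added after 5hr plating; 24hr total exposure at 37C, 5% CO2.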
A short description of assay [3]: Caspase-3/7 induction in HepG2 cells by small molecules, qHTS assay (AID 1346978). Note: nearly all actives have a fitted effect of over 15% in size. The gist of the method:
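Caspase-3/7 induction was measured by Caspase-Glo 3/7 luminescence (30 min, room temperature) after a 17 hr compound exposure of wild-type HepG2 cells seeded at 2,000 per well and pre-incubated 5 hr.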

A short description of assay [4]: Caspase-3/7 induction in CHO-K1 cells by small molecules, qHTS cell viability counter screen (AID 1346979). Note: nearly all actives have a fitted effect of over 35% in size. Note: potency is the fitted concentration of half-maximal effect. The gist of the method: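 CHO-K1 wt, 1,500 cells/well; 5hr pre-incubation 37C/5% CO2; compound pin transfer (DMSO); 16hr exposure; CellTiter-Fluor added, 1hr, fluorescence read.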
Assay [5] is described as follows: Caspase-3/7 induction in CHO-K1 cells by small molecules, qHTS assay (AID 1346980). Note: nearly all actives have a fitted effect of over 15% in size. The gist of the method: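 Luminescent Caspase-Glo 3/7 read (30min, room temperature) quantified apoptosis induction. Cells were wild-type CHO-K1, treated with compound for 17hr at 37 C and 5% CO2.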
The nature of assay [6]: Caspase-3/7 induction in HepG2 cells by small molecules, qHTS cell viability counter screen (AID 1346981). Note: series mostly up to about 92 µM; nearly all actives have a fitted effect of over 30% in size. In a few lines: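 Cell viability is measured as a cytotoxicity counter screen alongside the Caspase-Glo 3/7 readout in identical wells. Wild-type HepG2 cells are treated with test compounds for 16 hr at 37 C before CellTiter-Fluor addition and a 1-hr incubation.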
For assay [7], the target named is Nuclear receptor subfamily 1 group I member 2 (Homo sapiens) (UniProt O75469). Nature of the assay: Human pregnane X receptor (PXR) small molecule agonists, qHTS assay (AID 1346982). Note: nearly all actives have a fitted effect of over 35% in size. Note: potency is the fitted concentration of half-maximal effect. The gist of the method:
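Cells: HepG2 stably carrying PXR-Luc. Medium held 5% charcoal-stripped FBS. Compounds in DMSO added after 5 hr plating, incubated 24 hr, then luminescence quantified with ONE-Glo.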

Assay [8] deals with Cytochrome P450 2D6 (Homo sapiens) (UniProt P10635). Nature of the assay: Cytochrome P450 Family 2 Subfamily D Member 6 (CYP2D6) small molecule antagonists: luciferase reporter qHTS assay (AID 1671196). Note: nearly all actives have a fitted effect of over 50% in size. Note: potency is the fitted concentration of half-maximal effect. In a few lines: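 Enzyme and proluciferin substrate were first combined with test chemical for 10 min at room temperature. Adding NADPH regeneration solution started a 1 h reaction, stopped with luciferin detection reagent and read by luminescence 20 min later.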
Cytochrome P450 2D6 (Homo sapiens), sequence (P10635 whole entry, looked up): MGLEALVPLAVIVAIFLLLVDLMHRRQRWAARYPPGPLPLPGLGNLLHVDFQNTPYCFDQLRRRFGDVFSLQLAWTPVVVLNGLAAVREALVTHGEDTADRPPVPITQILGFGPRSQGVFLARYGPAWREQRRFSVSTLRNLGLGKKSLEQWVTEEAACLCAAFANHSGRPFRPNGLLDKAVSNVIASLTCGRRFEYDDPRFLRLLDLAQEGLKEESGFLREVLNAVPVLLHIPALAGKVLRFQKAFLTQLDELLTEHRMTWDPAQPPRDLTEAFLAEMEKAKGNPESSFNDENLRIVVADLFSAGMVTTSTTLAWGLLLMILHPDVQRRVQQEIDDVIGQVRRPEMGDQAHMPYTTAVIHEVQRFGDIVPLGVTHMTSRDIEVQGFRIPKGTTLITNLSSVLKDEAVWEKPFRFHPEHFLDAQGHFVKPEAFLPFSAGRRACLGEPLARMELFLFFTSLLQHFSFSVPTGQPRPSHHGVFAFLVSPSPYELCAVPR
For orientation: Reporter assays use an easily measured gene product as a stand-in for the process of interest.

The target of assay [9] is Cytochrome P450 2C19 (Homo sapiens) (UniProt P33261). Nature of the assay: Cytochrome P450 Family 2 Subfamily C Member 19 (CYP2C19) small molecule antagonists: luciferase reporter qHTS assay (AID 1671197). Note: nearly all actives have a fitted effect of over 65% in size. Note: potency is the fitted concentration of half-maximal effect. The gist of the method: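 Relative luminescence units recorded 20 min after the detection reagent stopped a 1 h, 37C CYP2C19 reaction on proluciferin substrate, which was started by NADPH regeneration following 10 min room-temperature compound preincubation; ketoconazole positive control.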
Cytochrome P450 2C19 (Homo sapiens), sequence (P33261 whole entry, looked up): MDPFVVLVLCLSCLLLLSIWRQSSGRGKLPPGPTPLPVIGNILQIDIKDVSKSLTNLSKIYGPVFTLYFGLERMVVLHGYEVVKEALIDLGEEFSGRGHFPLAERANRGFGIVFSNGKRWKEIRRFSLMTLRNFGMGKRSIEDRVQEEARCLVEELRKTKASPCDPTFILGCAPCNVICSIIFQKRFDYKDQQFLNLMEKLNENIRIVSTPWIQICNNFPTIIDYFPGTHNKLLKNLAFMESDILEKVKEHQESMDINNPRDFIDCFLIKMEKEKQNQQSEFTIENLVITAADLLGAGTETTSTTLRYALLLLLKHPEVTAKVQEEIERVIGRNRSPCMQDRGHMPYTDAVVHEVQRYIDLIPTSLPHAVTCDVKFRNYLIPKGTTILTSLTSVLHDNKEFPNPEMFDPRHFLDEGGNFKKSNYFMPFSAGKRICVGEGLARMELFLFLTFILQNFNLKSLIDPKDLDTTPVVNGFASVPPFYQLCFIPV

Assay [10] concerns the target Cytochrome P450 2C9 (Homo sapiens) (UniProt P11712). Nature of the assay: Cytochrome P450 Family 2 Subfamily C Member 9 (CYP2C9) small molecule antagonists: luciferase reporter qHTS assay (AID 1671198). Note: nearly all actives have a fitted effect of over 50% in size. Note: potency is the fitted concentration of half-maximal effect. The gist of the method:
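Enzyme-substrate mix preincubated with compound 10 min at room temperature; reaction started with NADPH regeneration solution, 1 h 37C. Luminescent luciferin product read after 20 min detection reagent.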

For assay [11], the target named is Cytochrome P450 1A2 (Homo sapiens) (UniProt P05177). Nature of the assay: Cytochrome P450 Family 1 Subfamily A Member 2 (CYP1A2) small molecule antagonists: luciferase reporter qHTS assay (AID 1671199). Note: nearly all actives have a fitted effect of over 50% in size. Note: potency is the fitted concentration of half-maximal effect. The gist of the method: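 Compounds were incubated with CYP1A2 and a luminogenic proluciferin substrate for 10 min at room temperature before the reaction was started with NADPH regeneration solution. After 1 h, detection reagent was added and light output, proportional to CYP activity, was recorded.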
Cytochrome P450 1A2 (Homo sapiens), sequence (P05177 whole entry, looked up): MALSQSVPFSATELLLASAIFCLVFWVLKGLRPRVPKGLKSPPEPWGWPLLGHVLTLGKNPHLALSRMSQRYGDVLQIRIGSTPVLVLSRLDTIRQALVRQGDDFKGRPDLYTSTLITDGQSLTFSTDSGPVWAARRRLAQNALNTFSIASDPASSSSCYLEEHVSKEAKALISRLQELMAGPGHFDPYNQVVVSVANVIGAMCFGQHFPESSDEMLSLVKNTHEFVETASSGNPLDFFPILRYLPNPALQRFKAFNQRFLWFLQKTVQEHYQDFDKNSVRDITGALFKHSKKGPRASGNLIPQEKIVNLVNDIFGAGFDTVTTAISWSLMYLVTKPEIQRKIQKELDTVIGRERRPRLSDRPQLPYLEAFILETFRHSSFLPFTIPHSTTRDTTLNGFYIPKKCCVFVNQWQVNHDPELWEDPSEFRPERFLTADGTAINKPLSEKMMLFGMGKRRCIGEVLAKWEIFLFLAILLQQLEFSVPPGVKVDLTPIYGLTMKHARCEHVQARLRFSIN

The target of assay [12] is Voltage-gated inwardly rectifying potassium channel KCNH2 (Homo sapiens) (UniProt Q12809). Nature of the assay: Human Ether-a-go-go-Related Gene (hERG) channel small molecule antagonists: fluorescence cell-based qHTS assay (AID 1671200). In a few lines: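 Read-out: thallium influx as a surrogate for potassium, tracked as fluorescence (480 nm ex/540 nm em) every second for 2 min after Stimulus Buffer addition in dye-loaded hERG-U2OS cells.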
Voltage-gated inwardly rectifying potassium channel KCNH2 (Homo sapiens), sequence (Q12809 whole entry, looked up): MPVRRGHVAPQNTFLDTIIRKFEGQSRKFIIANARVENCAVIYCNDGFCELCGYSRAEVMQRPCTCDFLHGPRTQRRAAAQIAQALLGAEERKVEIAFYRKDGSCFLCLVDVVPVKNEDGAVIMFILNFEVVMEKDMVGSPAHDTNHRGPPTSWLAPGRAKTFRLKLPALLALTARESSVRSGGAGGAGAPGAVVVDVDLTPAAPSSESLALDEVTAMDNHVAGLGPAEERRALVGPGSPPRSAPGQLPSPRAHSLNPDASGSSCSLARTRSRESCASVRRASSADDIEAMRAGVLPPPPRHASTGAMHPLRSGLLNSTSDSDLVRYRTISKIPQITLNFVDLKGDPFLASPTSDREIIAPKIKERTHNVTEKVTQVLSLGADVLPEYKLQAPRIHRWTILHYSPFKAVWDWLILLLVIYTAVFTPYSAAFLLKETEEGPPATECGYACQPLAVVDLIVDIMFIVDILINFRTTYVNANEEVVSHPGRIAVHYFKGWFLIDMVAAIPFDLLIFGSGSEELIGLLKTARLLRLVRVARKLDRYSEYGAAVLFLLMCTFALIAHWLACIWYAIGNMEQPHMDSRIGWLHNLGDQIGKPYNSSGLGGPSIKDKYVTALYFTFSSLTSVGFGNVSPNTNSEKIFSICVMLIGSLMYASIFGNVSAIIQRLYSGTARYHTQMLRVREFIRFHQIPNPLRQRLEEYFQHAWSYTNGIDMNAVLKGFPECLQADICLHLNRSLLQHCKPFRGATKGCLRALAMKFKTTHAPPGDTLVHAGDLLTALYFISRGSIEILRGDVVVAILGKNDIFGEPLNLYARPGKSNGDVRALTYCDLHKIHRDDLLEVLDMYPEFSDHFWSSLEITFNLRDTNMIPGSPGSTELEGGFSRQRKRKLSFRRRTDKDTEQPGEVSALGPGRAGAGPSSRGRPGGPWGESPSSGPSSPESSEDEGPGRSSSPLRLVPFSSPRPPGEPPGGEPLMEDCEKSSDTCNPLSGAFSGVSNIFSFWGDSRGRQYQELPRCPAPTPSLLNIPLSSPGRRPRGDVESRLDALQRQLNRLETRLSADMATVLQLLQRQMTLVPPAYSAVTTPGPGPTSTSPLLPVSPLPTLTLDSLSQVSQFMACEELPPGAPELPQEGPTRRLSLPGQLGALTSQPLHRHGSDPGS
On the technique in general: hERG is a cardiac potassium channel; its block is linked to QT prolongation.

Assay [13] deals with Cytochrome P450 3A4 (Homo sapiens) (UniProt P08684). Briefly: Cytochrome P450 Family 3 Subfamily A Member 4 (CYP3A4) small molecule antagonists: luciferase reporter qHTS assay (AID 1671201). The gist of the method: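 Luminescent readout (RLU) proportional to CYP3A4 activity, from luciferin generated off a proluciferin substrate. Enzyme–substrate mix plus compound 10 min at room temp, NADPH regeneration 1 h, detection reagent 20 min.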
Cytochrome P450 3A4 (Homo sapiens), sequence (P08684 whole entry, looked up): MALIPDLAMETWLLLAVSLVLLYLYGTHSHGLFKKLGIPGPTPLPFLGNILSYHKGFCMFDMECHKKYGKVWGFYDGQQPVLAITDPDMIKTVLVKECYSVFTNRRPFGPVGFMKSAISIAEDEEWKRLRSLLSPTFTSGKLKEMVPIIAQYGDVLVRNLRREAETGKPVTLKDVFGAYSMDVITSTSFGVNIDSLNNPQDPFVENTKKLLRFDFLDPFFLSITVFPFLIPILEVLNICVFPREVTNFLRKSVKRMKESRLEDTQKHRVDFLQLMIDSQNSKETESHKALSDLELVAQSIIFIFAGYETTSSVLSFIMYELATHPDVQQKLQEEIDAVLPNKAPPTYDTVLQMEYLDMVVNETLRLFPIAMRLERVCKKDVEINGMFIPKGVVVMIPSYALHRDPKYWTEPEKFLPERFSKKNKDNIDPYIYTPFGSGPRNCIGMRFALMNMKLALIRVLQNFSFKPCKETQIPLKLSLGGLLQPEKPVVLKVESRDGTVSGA

Assay [14] concerns the target Nuclear receptor subfamily 1 group I member 2 (Rattus norvegicus) (UniProt Q9R1A7). Briefly: Rat pregnane X receptor (rPXR) activation by small molecules, qHTS assay (AID 1346983). Note: nearly all actives have a fitted effect of over 20% in size. Note: potency is the fitted concentration of half-maximal effect. Particulars: rPXR luciferase reporter cells, One-Glo luminescence, 24 h; max activation: active compounds read high. The gist of the method:
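Luminescent readout (One-Glo luciferase, 30 min room temperature) followed 24 hr compound treatment at 37 C of rPXR cells plated 2,000 per well and preincubated 5hr; qHTS format with compounds delivered in DMSO.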

Assay [15] concerns the target Nuclear receptor subfamily 1 group I member 2 (Homo sapiens) (UniProt O75469). Nature of the assay: CYP3A4 induction through human pregnane X receptor (PXR) by small molecules, qHTS assay (AID 1346984). Note: nearly all actives have a fitted effect of over 40% in size. The gist of the method:
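Quantitative HTS in DPX-2 cells, i.e. HepG2 transfected with PXR response element and CYP3A4-promoter luciferase. Compounds in DMSO incubated 24hr at 37C; then P450-Glo CYP3A4 substrate, 3uM final, 3hr; One-Glo luminescence.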

The target is the same in assay [16]. Nature of the assay: Human pregnane X receptor (PXR) activation by small molecules, qHTS assay (AID 1346985). Note: nearly all actives have a fitted effect of over 40% in size. Note: potency is the fitted concentration of half-maximal effect. The gist of the method: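 DPX-2 cells (HepG2 co-transfected with a PXR response element and a CYP3A4-promoter luciferase construct) were seeded at 2,000 per well, rested 5 hr at 37C, then exposed to DMSO-dissolved compounds for 24 hr. Activation was read as luciferase luminescence.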

A number with no mark means an inactive call. Results filed as inconclusive are left out. Activity calls are given as the source filed them. Unless noted, calls come from the whole dose curve; as a rule, active = well fitted curve in the direction sought with a large enough effect in the repeat runs; inconclusive = weak or mixed curves; inactive = no such curve, though single readings can be large; an effect the other way counts as inactive or inconclusive.
% is set by controls: 0 for no effect and ±100 for the full control effect.

Thyrotropin-releasing hormone receptor (Homo sapiens), sequence (P34981 whole entry, looked up): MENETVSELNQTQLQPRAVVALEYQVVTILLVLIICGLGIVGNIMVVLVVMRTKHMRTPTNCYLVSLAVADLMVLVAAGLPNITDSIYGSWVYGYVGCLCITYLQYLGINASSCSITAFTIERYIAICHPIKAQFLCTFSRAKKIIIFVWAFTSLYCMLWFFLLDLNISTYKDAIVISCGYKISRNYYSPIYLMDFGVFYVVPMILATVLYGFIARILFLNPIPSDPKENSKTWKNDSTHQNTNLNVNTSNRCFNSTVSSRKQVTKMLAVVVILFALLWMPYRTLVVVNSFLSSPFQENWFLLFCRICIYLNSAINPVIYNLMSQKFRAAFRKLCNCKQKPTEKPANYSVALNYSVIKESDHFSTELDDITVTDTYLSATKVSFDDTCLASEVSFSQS
Nuclear receptor subfamily 1 group I member 2 (Homo sapiens), sequence (O75469 whole entry, looked up): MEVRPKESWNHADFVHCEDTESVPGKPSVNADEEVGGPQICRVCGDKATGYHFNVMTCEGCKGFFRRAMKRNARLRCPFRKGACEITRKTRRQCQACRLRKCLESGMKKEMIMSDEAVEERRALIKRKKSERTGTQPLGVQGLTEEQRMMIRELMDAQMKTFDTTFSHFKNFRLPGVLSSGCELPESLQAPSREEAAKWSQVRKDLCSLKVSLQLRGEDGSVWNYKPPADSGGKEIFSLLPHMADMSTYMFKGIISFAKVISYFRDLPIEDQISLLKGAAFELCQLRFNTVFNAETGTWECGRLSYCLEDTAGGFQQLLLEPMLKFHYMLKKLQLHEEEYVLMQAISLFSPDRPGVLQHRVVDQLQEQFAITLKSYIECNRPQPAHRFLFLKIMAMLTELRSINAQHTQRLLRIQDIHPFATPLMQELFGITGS
Nuclear receptor subfamily 1 group I member 2 (Rattus norvegicus), sequence (Q9R1A7 whole entry, looked up): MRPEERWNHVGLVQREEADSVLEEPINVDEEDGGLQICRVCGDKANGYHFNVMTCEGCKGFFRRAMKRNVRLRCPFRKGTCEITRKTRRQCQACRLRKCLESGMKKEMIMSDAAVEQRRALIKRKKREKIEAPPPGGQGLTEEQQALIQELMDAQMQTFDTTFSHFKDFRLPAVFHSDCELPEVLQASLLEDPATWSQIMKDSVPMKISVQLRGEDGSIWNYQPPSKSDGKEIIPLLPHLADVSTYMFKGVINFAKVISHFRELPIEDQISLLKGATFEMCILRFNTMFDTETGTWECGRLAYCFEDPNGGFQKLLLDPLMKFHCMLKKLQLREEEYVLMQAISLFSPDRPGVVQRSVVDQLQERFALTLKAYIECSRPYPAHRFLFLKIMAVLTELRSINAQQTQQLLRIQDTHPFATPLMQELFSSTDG
Cytochrome P450 2C9 (Homo sapiens), sequence (P11712 whole entry, looked up): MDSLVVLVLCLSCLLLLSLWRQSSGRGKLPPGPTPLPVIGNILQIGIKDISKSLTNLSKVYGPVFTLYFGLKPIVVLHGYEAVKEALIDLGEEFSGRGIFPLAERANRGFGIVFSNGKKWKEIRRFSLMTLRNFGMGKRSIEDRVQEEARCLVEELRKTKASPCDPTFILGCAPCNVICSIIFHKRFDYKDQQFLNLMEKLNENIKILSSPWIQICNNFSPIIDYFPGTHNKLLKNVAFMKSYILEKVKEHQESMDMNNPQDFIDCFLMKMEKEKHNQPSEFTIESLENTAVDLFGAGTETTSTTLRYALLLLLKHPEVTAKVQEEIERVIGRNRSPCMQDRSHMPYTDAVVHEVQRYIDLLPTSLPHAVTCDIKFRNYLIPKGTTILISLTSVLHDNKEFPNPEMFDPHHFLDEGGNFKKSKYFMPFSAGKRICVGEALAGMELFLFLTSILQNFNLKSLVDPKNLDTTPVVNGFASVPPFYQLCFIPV

Regarding `CC(C)(CCl)c1ccccc1`, the Potency entry in assay [1], in [2], in [3], in assay [4], in [6] and in assay [7] was “inactive” throughout. Further, the Potency entry in assay [8], in assay [9], in assay [10], in [11], in [12] and in assay [13] was “inactive” each time. In addition, in assay [5], the compound was called inactive.

`NCC1CCCC(CN)C1` (stereo not given): the Potency result in assay [1], in assay [2], in assay [3], in [4], in [6] and in assay [7] was “inactive” throughout. Further, the Potency entry in assay [9], in assay [10], in [11], in assay [12] and in assay [13] was “inactive” throughout. The outcome in assay [5] was inactive. Also, the Potency in [8] is 14.2 µM (active).

For `O=C(Nc1ccc([N+](=O)[O-])cc1)Nc1ccc([N+](=O)[O-])cc1`, the Potency entry in assay [1], in assay [2], in assay [3], in assay [4], in assay [6] and in assay [7] was “inactive” throughout. Further, the Potency result in assay [15], in assay [16], in assay [8], in assay [10], in assay [11] and in [12] was “inactive” in each case. For the same compound, the Potency entry in [13] was “inactive”. In addition, the result in assay [5] was inactive. In addition, the max activation in [14] is -0.532%.

For `CC(C)OCC1CO1` (stereo not given), the Potency entry in assay [1], in assay [2], in assay [3], in [4], in [6] and in assay [7] was “inactive” in each case. For the same compound, the Potency entry in assay [8], in assay [10], in assay [11] and in assay [12] was “inactive” in each case. In assay [5], the compound was called inactive.

Take `O=C(O)c1ccc(CO)o1`: the Potency entry in [1], in assay [2], in assay [3], in assay [4], in assay [6] and in assay [7] was “inactive” each time. For the same compound, the Potency entry in assay [9], in assay [10] and in [12] was “inactive” in each case. For the same compound, the compound was classed as inactive in assay [5]. For the same compound, the Potency in [8] is 18.2 µM (active); in assay [11] it was 64.4 µM (active).

In the case of `CNC(=O)N(c1ccccc1)c1ccccc1`, the Potency entry in [1], in [2], in assay [3], in assay [6], in [9] and in assay [10] was “inactive” each time. For the same compound, the Potency result in [12] is “inactive”. Also, the Potency in assay [4] was 43.5 µM (active); in assay [7] it was 48.8 µM (active); in [8] it was 35.7 µM (active); in assay [11] it was 40.1 µM (active). Moreover, the compound was classed as inactive in assay [5].

Turning to `C[C@@H]1C[C@H]2[C@@H]3CCC4=CC(=O)C=C[C@]4(C)[C@@]3(F)[C@@H](O)C[C@]2(C)[C@H]1C(=O)CO`, the Potency result in assay [1], in [2], in assay [3], in [4], in assay [6] and in assay [15] was “inactive” in each case. The Potency result in [16], in assay [8], in assay [11] and in assay [12] was “inactive” in each case. In assay [5], the call was inactive. Also, the Potency in [7] is 18.8 µM (active); in assay [14], 2.51 µM (active); in assay [9] it was 8.71 µM (active); in [10], 15.5 µM (active).

With `Cc1cc(OI)c(C(C)C)cc1-c1cc(C(C)C)c(OI)cc1C`, the Potency entry in [1], in assay [2], in assay [3], in assay [4], in [6] and in assay [8] was “inactive” throughout. Further, the Potency result in assay [12] and in assay [13] was “inactive” throughout. Further, the outcome in assay [5] was inactive. Besides, the Potency in [7] is 29.8 µM (active); in assay [16] it was 15.8 µM (active); in [9], 8.71 µM (active); in assay [10], 17.4 µM (active). The max activation in assay [14] is 0.407%.

(Values after PubChem BioAssay (Tox21).)
